In PubChem BioAssay:

experiment: E. coli acrAB mutant growth effects, primary screen, E. coli filamentation inducers, strain DRC39, OD650, 24 h (AID 1178); conditions: higher = more signal, called active from +8 up or from −8 down;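 also: growth measured as culture turbidity by optical density at 650 nm; test concentration not given here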

z-score, inactive:
CC1CC/C=C\[C@H]2OC34C=CCN(c5ccc6ccccc6c5)C(=O)[C@H]3N(CCCCCO)C(=O)[C@@H]4C2C(=O)O1 (stereo not given in full) 0.11
CN1C(=O)C2C=CC(C(O)C(C)(C)C)N(Nc3ccccc3)C2C1=O (stereo not given) -0.568
Cc1ccc(S[C@]2(C(=O)NCCCN(C)C)CC(=O)N(Cc3ccccc3)[C@@H]2c2ccc(CO)cc2)cc1 -0.194
O=C1O[C@H](c2ccccc2)[C@H](c2ccccc2)N2[C@H]1[C@@H](C(=O)NC[C@H](O)c1ccccc1)[C@]1(C(=O)Nc3ccc(C#CC4=CCCCC4)cc31)[C@H]2c1ccc(O)cc1 0.146
O=C(CS)NCCCCCNC(=O)[C@H]1C[C@H]2C(=O)N[C@@H](Cc3ccccc3)C(=O)N2[C@H]1c1cccc(OCCO)c1 1.94
CCCC[C@H]1OB(O)C[C@H]2C1=C(COc1ccccc1)C[C@H]1C(=O)N(Cc3ccccc3)C(=O)[C@H]12 0.875
O=c1cccc(-c2cccc3ccccc23)o1 -0.0645
CCCCCN1CC=CC23O[C@@H]4C=CCCOC(=O)C4[C@H]2C(=O)N(CCCO)[C@@H]3C1=O (stereo not given in full) -0.761
CS(=O)(=O)CCOC(=O)C1=CC(c2ccc(CO)cc2)=CC(c2cccs2)N(Cc2cccc(OC(F)(F)F)c2)C=C1C(=O)OCCS(C)(=O)=O (stereo not given) -2.93
C#C[C@H](O[Si](C#CCCCCCC)(C(C)C)C(C)C)c1ccccc1 0.0687
COc1ccc([Si](C)(C)[C@@H]2[C@@H](CCO)O[C@]3(C(=O)N(Cc4ccccc4)c4ccc(N(C=O)c5ccccc5)cc43)[C@H]2C)cc1 1.23
C=C(COC)C(=O)CC[C@H](OC(=O)c1cccnc1)c1ccccc1OCCO -0.438
C=CCC(OC(C)=O)[C@@H]1[C@@H](N(Cc2cc3ccccc3o2)C(=O)c2ccc(C)cc2)c2cc(OCCCO)ccc2N1C(=O)c1ccc(-c2ccccc2)cc1 (stereo not given in full) 1.15
NC(=O)[C@]1(Cc2ccccc2)N=C(c2ccc(OCCCO)cc2)O[C@@H]1c1ccccc1 0.0671
[N-]=[N+]=NCc1ccccc1C[C@]1(C(=O)NCCN2CCOCC2)N=C(c2ccc(OCCCO)cc2)O[C@H]1c1ccccc1CN=[N+]=[N-] 1.93
CCOC(=O)C1=CC[C@@H](c2cccc(Cl)c2)N(S(=O)(=O)c2ccc(C)cc2)[C@H]1c1ccc(C#N)cc1 -0.905
O=c1cccc(-c2ccccc2)o1 -0.438
CC(=O)NCCCC[C@@H]1NC(=O)[C@@H]2C[C@H](C(=O)NCc3ccc(F)cc3)[C@H](c3ccc(O)cc3)N2C1=O 0.304
O=C1OCCC=C[C@H]2OC34C=CCN(c5ccc6ccccc6c5)C(=O)[C@H]3N(CCCCCCO)C(=O)[C@@H]4C12 (stereo not given in full) 0.982
O=C1OCCC/C=C\[C@H]2OC34C=CCN(Cn5nnc6ccccc65)C(=O)[C@H]3N(CCCO)C(=O)[C@@H]4C12 (stereo not given in full) 0.339
CC(C)OC(=O)C1=CCC(c2cccc(Cl)c2)O1 (stereo not given) -0.138
O=C1[C@H]2C=C(Br)[C@H](C[C@@H]2OCCOCCO)[C@@]12CO2 -0.308
O=c1cccc(-c2ccc3ccccc3c2)o1 0.632
CCCCCCCCCCC(O)C1C=CC2C(=O)N(c3ccccc3)C(=O)C2N1Nc1ccc([N+](=O)[O-])cc1 (stereo not given) -0.552
CN1C(=O)C2C=CC(C(O)c3ccccc3)N(NC(=O)OC(C)(C)C)C2C1=O (stereo not given) -0.68
CN(C)CCCC[C@@H]1NC(=O)[C@@H]2C[C@H](C(=O)NCCCCCCN)[C@H](c3ccc(O)cc3)N2C1=O 0.254
CCOC(=O)C[C@H]1[C@H](OC(=O)c2cc3ccccc3oc2=O)[C@@H](NC(=O)c2ccc3ccccc3c2)c2cc(OCCCO)ccc2N1C(=O)c1ccccc1 -0.464
COc1ccc([Si](C)(C)[C@@H]2[C@@H](CCO)O[C@]3(C(=O)N(Cc4ccc(N5C(=O)c6cccc7cccc5c67)cc4)c4ccccc43)[C@H]2C)cc1 1.68
O=C(NCC(O)CO)[C@@]1(Cc2ccccc2)COC(c2ccc(OCCCO)cc2)=N1 (stereo not given in full) 0.187
CC(C)(C)OC(=O)CC[C@]1(C(=O)NCC(O)CO)N=C(c2ccc(OCCCO)cc2)O[C@H]1c1ccccc1CN=[N+]=[N-] (stereo not given in full) -0.185
C=C(/C(=C/C[C@@H](OC(C)=O)c1ccc(CO)o1)c1cnc2ccccc2c1)C(C)C 0.99
O=C1O[C@H](c2ccccc2)[C@H](c2ccccc2)N2[C@H]1[C@@H](C(=O)NC[C@H](O)c1ccccc1)[C@]1(C(=O)Nc3ccc(C#CC4(O)CCCCCC4)cc31)[C@H]2c1ccccc1OCCO 0.408
O=C1C[C@@](C(=O)O)(c2ccc([N+](=O)[O-])cc2)[C@@H](c2ccc(CO)cc2I)N1C1CCCCC1 1.39
COc1ccc(CCNC(=O)[C@@]2(C)c3ccccc3C(=O)N(Cc3ccccc3)[C@H]2c2ccc(CO)cc2)cc1 0.605
CC1CC/C=C\[C@H]2OC34C=CCN(Cn5nnc6ccccc65)C(=O)[C@H]3N(CCCO)C(=O)[C@@H]4C2C(=O)O1 (stereo not given in full) 0.0706
